Compound activity as filed in PubChem BioAssay.
ATXN2 expr inh: Primary qHTS for Inhibitors of ATXN expression; HEK-293 ATXN2-luciferase reporter, luminescence, 24 h; Potency, µM (series often up to 57 µM), for the others: at the top dose activity change, negative = inhibition, most hits filed as inhibitors; hit rate 0.72% among 360,000; note: % is set by controls: 0 for no effect and ±100 for the full control effect; nearly all actives have a fitted effect of over 55% in size
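ATXN2-luciferase reporter cells (luciferase flanked by upstream and downstream ATXN2 gene portions) were treated 24 h at 37 °C with compounds at up to 57 uM. SteadyGlo luminescence gave expression; GF-AFC fluorescence gave viability.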
KB-3-1 cytotox: qHTS assay for MDR1-selective chemotherapeutics: Primary screen using the parental adenocarcinoma cell KB-3-1; KB-3-1 viability, CellTiter-Glo ATP luminescence, 72 h; Potency, µM (titrated, usually from 46.1 µM), actives largely listed as cytotoxic; hit rate 1.4% among 400,000; AID 1347075, 2019; note: % is set by controls: 0 for no effect and ±100 for the full control effect; nearly all actives have a fitted effect of over 60% in size
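Cytotoxicity in the drug-sensitive parental line KB-3-1 was scored as loss of CellTiter-Glo luminescence following 72 h incubation with compound. Values come from curve fitting of normalized concentration-response data.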
HT1080 IDH1KD tx: qHTS for induction of synthetic lethality in tumor cells producing 2HG: qHTS for the HT-1080-IDH1KD cell line. HT-1080 IDH1 knockdown viability, ATP luminescence, 48 h. Potency, µM (series often up to 46.1 µM), without a hit: at the highest dose activity, negative = toxicity, hits mostly cytotoxic. hit rate 2% among 360,000. AID 686971, 2013;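 note: 0% = DMSO wells and -100% = cell-free medium wells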
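Assay cells: HT-1080 with IDH1 knockdown, 750 per well, RPMI/5% FBS. Exposure: 48 h at 37 °C following 2 h pre-incubation. Read: CellTiter-Glo luminescence; fitted concentration-response, curve class assigned.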
HT1080-NT tox: qHTS for induction of synthetic lethality in tumor cells producing 2HG: qHTS for the HT-1080-NT fibrosarcoma cell line. Potency, µM (titrated, usually from 46.1 µM), without a hit: top-dose activity, negative = less viability, hits mostly cytotoxic. hit rate 1.6% among 360,000. HT-1080-NT fibrosarcoma viability, CellTiter-Glo ATP luminescence, 48 h;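 note: NT is the 2HG producing partner of a matched IDH1 knockdown line; 0% = DMSO-treated cells and -100% = media-only wells without cells; nearly all actives have a fitted effect of over 55% in size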
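Luminescent CellTiter-Glo readout after 48 hours of compound exposure at 37 degrees C defined viability of HT-1080-NT cells. Activity was normalized to DMSO wells and cell-free media wells; concentration-response curves were fitted and assigned curve classes.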
KB-V1 cytotox: qHTS assay for MDR1-selective chemotherapeutics: Primary screen using the drug-selected MDR subline cells KB-V1. KB-V1 MDR cells viability, CellTiter-Glo, 72 h. Potency, µM (titrated, usually from 46.1 µM), usual class: cytotoxic. hit rate 3.4% among 400,000. AID 1347076, 2019; note: % is set by controls: 0 for no effect and ±100 for the full control effect; nearly all actives have a fitted effect of over 60% in size
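KB-V1 cells (P-gp-expressing MDR subline of KB-3-1) in phenol-red-free DMEM with 10% FBS were exposed to library compounds over a concentration series for 72 h at 37 degrees C. Viability read by CellTiter-Glo luminescence; concentration-effect curves fitted after normalization.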
S2 tox: Viability Counterscreen for Primary qHTS for Inhibitors of ATXN expression; hit rate 0.49% among 400,000; Potency, µM (titrated, usually from 56.7 µM), hits mostly cytotoxic; AID 651635, 2014; S2 cells (HEK-293 line with an ATXN2-luciferase reporter) viability, CellTiter-Fluor protease fluorescence, 24 h; note: nearly all actives have a fitted effect of over 40% in size
Starred values were filed as active, the others as inactive; i = inactive; u = inconclusive; x = no result given; ! = not active in a repeat. An excerpt weighted towards active compounds, which were near 6.2% of everything screened. Calls come from the whole dose curve; as a rule, active = well fitted curve in the direction sought with a large enough effect; inconclusive = small, poorly fitted or top-dose-only effect, or another doubt; inactive = no such curve, though single readings can be large; an effect the other way counts as inactive or inconclusive. Potency is the fitted concentration of half-maximal effect.

SMILES | ATXN2 expr inh | KB-3-1 cytotox | HT1080 IDH1KD tx | HT1080-NT tox | KB-V1 cytotox | S2 tox
O=C(Nc1ccc(Cl)cc1Cl)[C@@H]1CC=C[C@@H]2CCN(C3CC3)C(=O)[C@@H]21 | x | i | x | x | u | x
CC(C)Cn1c(SC(C)C(=O)Nc2ccc3c(c2)OCCO3)nc2ccccc2c1=O (centres undefined) | -16% | i | -26% | -24% | 21µM* | i
O=S(=O)(Nc1ccc(Cc2ccncc2)cc1)c1ccc(Br)s1 | -10% | u | -4% | u | 15µM* | i
O=C1Nc2ccccc2/C1=C\C(=O)c1ccccc1 | u | i | u | 18µM* | i | u
COc1cc(SC)ccc1C(=O)Nc1ccc2c(c1)OCCO2 | 26% | i | u | 1.8µM* | u | i
CC(Oc1ccc(Cl)cc1Cl)c1nc(-c2ccc(NC(=O)c3cccnc3)cc2)no1 (centres undefined) | -20% | i | 7.3µM* | u | i | i
CN(C)c1ccc(/C=C2\C(Cl)=Cc3ccccc32)cc1 | x | i | x | x | i | x
CCn1cc([N+](=O)[O-])c(C(=O)N2N=C(c3ccc4ccccc4c3)CC2c2ccccc2O)n1 (centres undefined) | u | u | 21µM* | 23µM* | i | u
CC(Sc1nc2ccccc2c(=O)n1C)C(=O)Nc1ccc2c(c1)OCCO2 (centres undefined) | -34% | u | -4% | u | i | i
COc1ccc(C(=O)Nc2ccc(S(=O)(=O)N3CCOCC3)cc2)cc1 | -6% | i | -5% | 4% | i | i
O=C(CCC(=O)NNC(=O)Nc1cccc(Cl)c1)NCc1ccccc1 | -10% | i | -3% | -15% | i | i
Cc1ccc(Cc2nc3ccccc3nc2SCC(=O)NCc2ccc(F)cc2)cc1 | 9% | i | x | x | i | i
CCOc1cc(-c2nc(-c3ccc(Br)cc3)no2)cc(OCC)c1OCC | 3% | i | x | x | i | i
Cc1c(CN2CCOc3c(cc(-c4ncc(C(F)(F)F)cc4Cl)cc3OCC3CCCO3)C2)cnn1C (centres undefined) | x | x | x | x | x | i
O=C1c2ccccc2-c2nnc(-c3ccc(F)cc3)cc21 | -35% | u | 10% | -4% | i | i
O=C(Nc1ccc(-c2nc3ccccc3[nH]2)cc1)c1ccc2c(c1)OCO2 | -28% | i | u | u | i | u
Cc1ccccc1CN1C(=O)C(O)(c2c[nH]c3ccccc23)c2cc(Cl)ccc21 (centres undefined) | -24% | i | x | x | i | i
O=c1[nH]c(=S)c2[nH]cnc2[nH]1 | x | i | x | x | i | x
O=C(CN1C(=O)c2ccccc2S1(=O)=O)c1ccccc1F | 7.9µM* | i | 9% | 8% | u | i
O=c1[nH]c(SCc2ccc(Cl)cc2)nc2ccccc12 | -5% | u | 1% | 1% | i | i
CCN1C(=C2C(=O)c3ccccc3C2=O)C=Cc2ccccc21 | 21% | u | 8% | 8% | 1.8µM* | u
CCC(C)Sc1cc(-c2nc3ccc(Cl)cn3c2NC2CCCCC2)ccc1OC (centres undefined) | -6% | u | 2% | -9% | 10µM*! | i
COc1ccc(CNC(=O)c2cccc3c(-c4cnn(C)c4)coc23)cc1OC | u | i | u | 23µM* | i | i
Cc1cccnc1C(NC(=O)C1CCN(CCOc2ccc(F)cc2)CC1)c1ccc(F)cc1 (centres undefined) | -25% | i | u | u | u | i
O=C1CC(C(=O)N2CCCC(c3nc(-c4ccncc4)ncc3-c3ccccc3)C2)C2(CCCCC2)O1 (centres undefined) | x | x | x | x | x | i
SMILES | ATXN2 expr inh | KB-3-1 cytotox | HT1080 IDH1KD tx | HT1080-NT tox | KB-V1 cytotox | S2 tox
Cc1ccc(-c2noc(CN(C(=O)COc3cc(C)cc(C)c3C)C(C)C)n2)cc1 | -16% | i | x | x | i | i
C/C(=N\NC(=O)C1(C)CC1(Br)Br)c1ccc(NC(=O)C2CCC2)cc1 (centres undefined) | -28% | 21µM* | u | u | u | u
CCCCCc1cc(=O)oc2c(C(CCN3CCCC(C)C3)c3ccc(OC)cc3)c(OC)cc(OC)c12 (centres undefined) | u | u | -13% | -11% | i | x
COCCNC(=S)N1CCN(c2nc(-c3ccccc3)cs2)CC1 | -37% | i | -6% | u | i | i
Cc1cccc2c(C(=O)N3CCN(C(=O)c4ccco4)CC3)cc(-c3cccc(Br)c3)nc12 | u | u | 18µM* | u | 9.2µM* | u
CN(CC(=O)Nc1cccc(S(=O)(=O)N2CCCC2)c1)CC(=O)Nc1ccc(Cl)c(C(F)(F)F)c1 | u | u | 18µM* | 9.2µM* | i | u
O=C(Nc1ccc2c(c1)CCC2)c1cnn2c1NC(c1ccco1)CC2C(F)(F)F (centres undefined) | -6% | i | 23µM* | u | i | i
COc1ccc(CCN2C(=O)C=CC2=O)cc1OC | u | i | 6.5µM* | u | u | u
O=C(NCCCN1CCOCC1)c1ccc(CSc2ccc(Cl)cc2)cc1 | u | u | u | 18µM* | u | u
Cc1ccccc1OCCNc1cc(N2CCN(CCO)CC2)ccc1[N+](=O)[O-] | -20% | i | 15µM* | u | u | u
Cc1cc(C(=O)Nc2ccccc2-c2nc(CNC(=O)c3ccccc3Cl)c(C)o2)c(C)o1 | x | x | x | x | x | i
CN(C)c1ccc(/C=N/NC(=O)C(=O)/C=C2\NC3(CCCC3)Cc3ccccc32)cc1 | 6% | i | -16% | -4% | 18µM* | u
Cn1c(=O)c2c(SCC(=O)NCc3ccco3)nc(-c3ccccc3F)nc2n(C)c1=O | 5% | i | x | x | i | i
CC1CN(S(=O)(=O)c2ccc(C(=O)Nc3nnc(-c4ccco4)o3)cc2)CC(C)O1 (centres undefined) | -17% | u | -17% | -28% | u | i
COc1ccc2nc(NN=C(C)c3ccccn3)cc(C)c2c1 | u | u | 12µM* | -29% | 1.2µM* | 7.5µM*
COc1ccc(C)cc1NC(=O)c1sc2nc(C)nc(N3CCOCC3)c2c1C | -11% | i | 6% | -1% | i | i
Nc1ncnc2c1c(-c1cnc3[nH]ccc3c1)nn2C1CCCC1 | 19µM* | x | x | x | x | x
Oc1ccccc1N=N/C(=N/Nc1ccccc1O)c1ccccc1 | 13% | i | 4% | 2% | i | i
CCn1c(SCC(=O)NCc2ccco2)nnc1-c1ccc(N(C)C)cc1 | x | i | x | x | i | x
O=c1oc2ccccc2c(N2CCCCC2)c1CN1CCCC1 | -1% | i | -18% | 7% | 23µM* | i
